We go through nine compounds from PubChem BioAssay (Tox21).

Values without a mark were called inactive. Inconclusive results are not listed. Calls of active or inactive are those of the source. Unless noted, the call rests on the fitted dose curve; in most records, active means well fitted curve in the direction sought with a large enough effect in the repeat runs; inconclusive means weak or mixed curves; inactive means no such curve, though single readings can be large; an effect the other way counts as inactive or inconclusive.

Test [1] can be described thus: qHTS assay to identify small molecule antagonists of the constitutive androstane receptor (CAR) signaling pathway - cell viability counter screen (AID 1224837). Further: nearly all actives have a fitted effect of over 45% in size. Further: potency means the concentration at half of the fitted maximal effect. Put shortly: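 HepG2 cells stably carrying hCAR and CYP2B6-2.2kb reporter, stimulated with 50 nM CITCO and compounds at 15 concentrations for 23 h at 37 C. Viability measured by CellTiter-Fluor fluorescence.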
(Quantitative high-throughput screening tests each substance at several concentrations.)

Test [2] addresses Nuclear receptor subfamily 1 group I member 3 (Homo sapiens) (UniProt Q14994). The test is described as follows: qHTS assay to identify small molecule agonists of the constitutive androstane receptor (CAR) signaling pathway (AID 1224839). Further: nearly all actives have a fitted effect of over 15% in size. Further: potency means the concentration at half of the fitted maximal effect. On activation: on the % scale 0 is the no-effect control and ±100 the full control effect. Put shortly:
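Double-stable HepG2 cells (hCAR, CYP2B6-2.2kb) seeded 4 h before compound addition. Exposure 24 h with 0.75 uM PK11195 final. Luciferase detected by ONE-Glo.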

A short description of test [3]: qHTS assay to identify small molecule antagonists of the estrogen related receptor signaling pathway with the pleiotropic PPARgamma coactivator (PGC) from Tox21 10K library - cell viability counter screen (AID 1224840; active means well fitted cell-killing curve with a large enough effect in the repeat runs, not every such curve was filed as active; further: nearly all actives have a fitted effect of over 40% in size; further: potency means the concentration at half of the fitted maximal effect). Put shortly:
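PGC/ERR cells (2,000/well) plated 6 h, then compound-treated for 17.5 h at 37 C. Viability measured by CellTiter-Fluor fluorescence after 30 min at 37 C, multiplexed with the pathway assay.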

Test [4] is described as follows: qHTS assay to identify small molecule agonists of the estrogen related receptor signaling pathway with the pleiotropic PPARgamma coactivator (PGC) from Tox21 10K library (AID 1224842). Further: nearly all actives have a fitted effect of over 15% in size. Further: potency means the concentration at half of the fitted maximal effect. On activation: on the % scale 0 is the no-effect control and ±100 the full control effect. Put shortly: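 PGC/ERR reporter cell line, 2,000 cells per well, incubated 6 h at 37 C before 23 nL compound in DMSO was added. After 18 h at 37 C, One-Glo luminescence read following 30 min at room temperature.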

The nature of test [5]: qHTS assay to identify small molecule agonists of the hypoxia (HIF-1) signaling pathway - cell viability counter screen (AID 1224844; calls by dose curve; further: nearly all actives have a fitted effect of over 50% in size; further: potency means the concentration at half of the fitted maximal effect). Put shortly:
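HRE-bla ME-180 cells, 2,000/well in 0.5% dialyzed FBS medium, treated 17 h at 37C with compounds. Viability read in the same wells as the bla reporter, by CellTiter-Glo luminescence after 30 min at room temperature.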

Test [6] in a line: qHTS assay to identify small molecule agonists of H2AX (AID 1224845; active means well fitted activation curve with a large enough effect in the signal ratio in the repeat runs, not every such curve was filed as active; the % refers to the signal ratio; further: potency means the concentration at half of the fitted maximal effect). Put shortly:
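Wild-type CHO-K1 cells, plated overnight, exposed 3hr at 37C to 15 concentrations (0.76% DMSO final). Lysed, then HTRF anti-pH2AX (S139) cryptate and anti-H2AX-d2 antibodies, 24 hr room temperature; 665/620 nm emission read.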

Test [7] is described as follows: qHTS assay to identify small molecule agonists of H2AX - cell viability counter screen (AID 1224847; calls by dose curve; further: nearly all actives have a fitted effect of over 30% in size; further: potency means the concentration at half of the fitted maximal effect). Put shortly:
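Quantitative HTS viability measurement: CHO-K1 wild-type cells in serum (10% FBS) medium, short 3 hr drug exposure at 37C with 0.76% DMSO, CellTiter-Glo luminescent detection.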

Test [8] can be described thus: qHTS assay to identify small molecule agonists of the estrogen related receptor (ERR) signaling pathway from Tox21 library (AID 1224849; calls by dose curve; further: on the % scale 0 is the no-effect control and ±100 the full control effect; nearly all actives have a fitted effect of over 15% in size). Particulars: ERR reporter cell line, ONE-Glo luciferase, 18 h; at 92.4 µM (top of the series) unless noted. Put shortly:
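ERR reporter cells (NTP line) pre-incubated 6 hours at 37 C, then exposed to compounds for 18 hours at 37 C. ONE-Glo luciferase luminescence was read after 30 minutes at room temperature.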

Test [9] can be described thus: qHTS RealTime-Glo MT Cell Viability Assay in HepG2 cells - 24 hour (AID 1224867). Further: nearly all actives have a fitted effect of over 50% in size. Further: potency means the concentration at half of the fitted maximal effect. Put shortly:
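Cells + NanoLuc/prosubstrate dispensed (600 cells/well) → 5 h at 37 C/5% CO2 → compounds in DMSO transferred → 40 h incubation at 37 C, luminescence read at 0, 8, 16, 24, 32, 40 h.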

Test [10] in a line: A CellTox Green Cytotoxicity Assay to monitor cytotoxicity in HEK293 cells - 0 hour (AID 1224869). Further: on the % scale 0 is the no-effect control and ±100 the full control effect; nearly all actives have a fitted effect of over 50% in size. Put shortly: (§1)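 HEK293 cells, 600/well, were preincubated 5 hours and then exposed to compounds at 37 C for up to 40 hours. A cell-impermeant cyanine dye staining dead-cell DNA was read by fluorescence at 0, 8, 16, 24, 32 and 40 h time points.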
A short description of test [11]: qHTS RealTime-Glo MT Cell Viability Assay in HepG2 cells - 40 hour (AID 1224870). Further: nearly all actives have a fitted effect of over 50% in size. Further: potency means the concentration at half of the fitted maximal effect. Put shortly: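 HepG2 cells (600/well) mixed with RealTime-Glo MT reagent, settled 5 h at 37 C/5% CO2 before compound addition. Nonlytic NanoLuc luminescence from viable-cell prosubstrate reduction read repeatedly during 40 h treatment at 37 C.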
Test [12] can be described thus: A CellTox Green Cytotoxicity Assay to monitor cytotoxicity in HEK293 cells - 40 hour (AID 1224871). Further: nearly all actives have a fitted effect of over 45% in size. Further: potency means the concentration at half of the fitted maximal effect. Put shortly:
as §1

The target in test [13] is Nuclear receptor subfamily 1 group I member 3 (Homo sapiens) (UniProt Q14994). Briefly: qHTS assay to identify small molecule antagonists of the constitutive androstane receptor (CAR) signaling pathway (AID 1224838). Further: nearly all actives have a fitted effect of over 40% in size. Further: potency means the concentration at half of the fitted maximal effect. Put shortly:
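HepG2 cells stably carrying hCAR and a CYP2B6-2.2kb luciferase reporter, seeded 4 hrs before compound (15 concentrations). Stimulated with 50 nM CITCO for 24 hr at 37 C. ONE-Glo luminescence read after 30 min at room temperature.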

For test [14], the target named is Thyrotropin receptor (Homo sapiens) (UniProt P16473). The test is described as follows: qHTS assay to identify small molecule agonists of the thyroid stimulating hormone receptor (TSHR) signaling pathway (AID 1224843; calls by dose curve; further: on the % scale 0 is the no-effect control and ±100 the full control effect; nearly all actives have a fitted effect of over 45% in size). Put shortly:
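Steps: seed 800 TSHR-HEK293 cells per well; add test compound and hold 30 min at ambient temperature; dispense cAMP-d2 then anti-cAMP cryptate; incubate 1 h at ambient; measure fluorescence intensity.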

Test [15] can be described thus: qHTS assay to identify small molecule agonists of the hypoxia (HIF-1) signaling pathway (AID 1224846; active means well fitted activation curve with a large enough effect in the signal ratio in the repeat runs, not every such curve was filed as active; the % refers to the signal ratio; further: on the % scale 0 is the no-effect control and ±100 the full control effect). Put shortly: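 HRE-bla ME-180 beta-lactamase reporter cells in medium with 0.5% dialyzed FBS, pre-incubated 5 h then exposed to compounds 17 h at 37C, 5% CO2; reporter induction read with CCF4-AM FRET substrate.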
The nature of test [16]: qHTS RealTime-Glo MT Cell Viability Assay in HEK293 cells - 16 hour (AID 1224872). Further: nearly all actives have a fitted effect of over 50% in size. Further: potency means the concentration at half of the fitted maximal effect. Put shortly:
(§2)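 Tox21 10K qHTS, HEK293, 600 cells/well, RealTime-Glo reagent co-dispensed with cells; 5 h preincubation, compound by pintool, 37 C, luminescence at 0–40 h.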

Test [17] is described as follows: qHTS assay to identify small molecule antagonists of the estrogen related receptor (ERR) signaling pathway from Tox21 library (AID 1224848). Further: nearly all actives have a fitted effect of over 50% in size. Further: potency means the concentration at half of the fitted maximal effect. Put shortly:
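Luminescent reporter read-out (ONE-Glo) from NTP's ERR cell line after 18 h treatment at 37 C with DMSO-dissolved Tox21 compounds; cells pre-plated 6 h beforehand at 2,000 per well.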

Test [18] is described as follows: qHTS RealTime-Glo MT Cell Viability Assay in HEK293 cells - 32 hour (AID 1224868). Put shortly: as §2
Test [19] in a line: qHTS assay to identify small molecule antagonists of the estrogen related receptor signaling pathway with the pleiotropic PPARgamma coactivator (PGC) from Tox21 10K library (AID 1224841; call rule not given here; further: potency means the concentration at half of the fitted maximal effect). Put shortly: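 PGC/ERR cell line, 2,000 cells/well, pre-incubated 6 hours at 37 C, then exposed to compounds for 18 hours at 37 C; luciferase read with One-Glo luminescence after 30 min at room temperature.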

Chain of Thyrotropin receptor (Homo sapiens) (P16473 whole entry, looked up): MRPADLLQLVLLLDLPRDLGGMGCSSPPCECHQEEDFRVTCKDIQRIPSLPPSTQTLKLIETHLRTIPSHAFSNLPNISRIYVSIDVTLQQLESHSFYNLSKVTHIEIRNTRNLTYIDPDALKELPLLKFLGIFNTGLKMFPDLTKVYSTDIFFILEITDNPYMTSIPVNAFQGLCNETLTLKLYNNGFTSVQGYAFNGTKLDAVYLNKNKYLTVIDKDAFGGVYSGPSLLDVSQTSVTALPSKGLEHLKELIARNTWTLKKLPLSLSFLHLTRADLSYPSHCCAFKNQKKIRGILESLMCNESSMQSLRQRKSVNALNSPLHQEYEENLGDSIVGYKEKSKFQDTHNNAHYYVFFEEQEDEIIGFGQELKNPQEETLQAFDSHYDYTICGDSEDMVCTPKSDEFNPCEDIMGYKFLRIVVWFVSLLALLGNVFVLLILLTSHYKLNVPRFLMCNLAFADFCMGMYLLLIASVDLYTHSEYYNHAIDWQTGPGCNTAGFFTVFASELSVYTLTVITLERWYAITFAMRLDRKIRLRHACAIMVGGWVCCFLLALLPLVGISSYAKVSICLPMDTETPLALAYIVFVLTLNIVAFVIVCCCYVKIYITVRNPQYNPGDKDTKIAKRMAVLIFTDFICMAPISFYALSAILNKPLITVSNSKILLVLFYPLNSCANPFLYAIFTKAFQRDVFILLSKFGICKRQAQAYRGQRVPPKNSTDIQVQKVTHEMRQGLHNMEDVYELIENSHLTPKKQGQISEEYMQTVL
Chain of Nuclear receptor subfamily 1 group I member 3 (Homo sapiens) (Q14994 whole entry, looked up): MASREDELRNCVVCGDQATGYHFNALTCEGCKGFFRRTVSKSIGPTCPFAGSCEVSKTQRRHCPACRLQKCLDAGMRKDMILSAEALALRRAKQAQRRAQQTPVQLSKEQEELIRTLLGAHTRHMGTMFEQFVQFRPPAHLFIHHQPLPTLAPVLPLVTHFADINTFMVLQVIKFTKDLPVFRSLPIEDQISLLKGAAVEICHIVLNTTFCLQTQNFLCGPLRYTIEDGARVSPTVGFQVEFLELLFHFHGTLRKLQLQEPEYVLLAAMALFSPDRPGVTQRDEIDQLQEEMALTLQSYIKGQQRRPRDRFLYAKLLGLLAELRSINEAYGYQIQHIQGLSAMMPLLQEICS

Take `O=C(Nc1cccc([N+](=O)[O-])c1)c1cc2ccccc2cc1O`: the Potency in [1] is 9.69 µM (active); in test [2], 2.43 µM (active); in [3] it was 3.86 µM (active); in test [7], 11.3 µM (active). Moreover, the Potency entry in test [4], in test [5], in test [6], in [9], in test [10] and in [11] was “inactive” throughout. Further, in [12], the Potency entry was “inactive”. Moreover, in [8], the activity change, positive = activation was -21.9%.
As to `CCCCCCCCS(=O)C(C)Cc1ccc2c(c1)OCO2` (centres undefined), the Potency entry in test [1], in test [13], in test [3], in test [14], in test [5] and in test [6] was “inactive” throughout. In addition, the Potency entry in [15], in [9], in [10], in test [11] and in test [12] was “inactive” throughout.
As to `Cc1[nH]nc2c1N=C(c1ccccc1Cl)c1cc([N+](=O)[O-])ccc1N2`, the Potency was 21.7 µM (active) in test [1], 7.7 µM (active) in [13], 34.4 µM (active) in test [3] and 80 µM (active) in test [7]. The Potency entry in [2], in [14], in test [9], in test [10], in test [11] and in [12] was “inactive” throughout.
`CN1CCN(CCC(=O)N2c3ccccc3Sc3ccc(C(F)(F)F)cc32)CC1`: the Potency entry in test [1], in test [4], in test [14], in test [15] and in test [10] was “inactive” each time. Besides, the results for the Potency in [3] and in test [9] were 29.8 µM (active) and 23.9 µM (active), respectively. In [8], the activity change, positive = activation was -67.1% [at 42.5 µM].
`CCCCC(CC)COC(=O)c1ccccc1C(=O)O` (centres undefined): the Potency entry in test [1], in test [2], in test [3], in test [4], in test [6] and in [15] was “inactive” in each case. The Potency result in test [7], in test [9], in test [10], in test [11], in test [12] and in [16] was “inactive” throughout. Also, the activity change, positive = activation in test [8] was -12.5%.
As to `Oc1ccc(C2(c3ccc(O)cc3)CC3CC2C2CCCC32)cc1` (centres undefined), the Potency in [1] was 52.3 µM (active); in test [3] it was 58.7 µM (active); in test [5], 33.3 µM (active); in test [7] it was 86.2 µM (active); in test [17] it was 58.7 µM (active). For the same compound, the Potency result in test [4], in test [9], in test [10] and in test [11] was “inactive” in each case. Further, the activity change, positive = activation in test [8] is -75.2%.
Take `Cc1cc(C2CCCCC2)n(O)c(=O)c1`: the Potency in [1] is 29.8 µM (active); in [3], 26.6 µM (active); in test [6], 9.82 µM (active); in [18] it was 1.69 µM (active). Besides, the Potency entry in test [14], in [7], in [9] and in [10] was “inactive” in each case.
Take `COc1ccc(C(=O)/C(Br)=C\C(=O)O)cc1`: the Potency entry in test [1], in [13], in [19], in test [15], in [17] and in test [10] was “inactive” each time. Besides, the Potency in test [4] is 24.3 µM (active); in test [6], 31.8 µM (active); in test [18], 38.9 µM (active); in test [12], 24.5 µM (active); in test [16], 38.9 µM (active).
For the compound `CC[C@@]1(O)C(=O)OCc2c1cc1n(c2=O)Cc2c-1nc1ccccc1c2/C=N/OC(C)(C)C`, the Potency in [13] is 0.0376 µM (active); in test [19] it was 4.73 µM (active); in test [17] it was 0.0596 µM (active); in [18] it was 0.0239 µM (active); in test [11] it was 1.07 µM (active). Moreover, the Potency entry in test [2], in [3], in [4], in test [10] and in [12] was “inactive” throughout. Further, in test [8], the activity change, positive = activation is -54.3% [at 42.5 µM].
